# The campaign covered roughly 310,000 compounds. About 1,300 (0.42%) were called active.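 Rule for the calls: active = B-score of calcium response area above 5 SD of library B-scores, with initial fluorescence ratio within 5 SD of library; inactive = the rest.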 This excerpt belongs to a sample that is enriched for actives.
# Target: Short transient receptor potential channel 4 (Mus musculus) (UniProt Q9QUQ5)
# Assay: TRPC4 channel potentiators under submaximal DAMGO – cell-based, mouse TRPC4beta, HEK293 mu-opioid, Fluo-4 calcium, primary screen (AID 2227);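 for B-score: B-score of integrated fluorescence ratio over time as area under calcium response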
# Conditions: DAMGO EC20, Fluo-4 Ca2+ flux, at 10 µM; stronger effect = higher value
# Short transient receptor potential channel 4 (Mus musculus), sequence (Q9QUQ5 whole entry, looked up): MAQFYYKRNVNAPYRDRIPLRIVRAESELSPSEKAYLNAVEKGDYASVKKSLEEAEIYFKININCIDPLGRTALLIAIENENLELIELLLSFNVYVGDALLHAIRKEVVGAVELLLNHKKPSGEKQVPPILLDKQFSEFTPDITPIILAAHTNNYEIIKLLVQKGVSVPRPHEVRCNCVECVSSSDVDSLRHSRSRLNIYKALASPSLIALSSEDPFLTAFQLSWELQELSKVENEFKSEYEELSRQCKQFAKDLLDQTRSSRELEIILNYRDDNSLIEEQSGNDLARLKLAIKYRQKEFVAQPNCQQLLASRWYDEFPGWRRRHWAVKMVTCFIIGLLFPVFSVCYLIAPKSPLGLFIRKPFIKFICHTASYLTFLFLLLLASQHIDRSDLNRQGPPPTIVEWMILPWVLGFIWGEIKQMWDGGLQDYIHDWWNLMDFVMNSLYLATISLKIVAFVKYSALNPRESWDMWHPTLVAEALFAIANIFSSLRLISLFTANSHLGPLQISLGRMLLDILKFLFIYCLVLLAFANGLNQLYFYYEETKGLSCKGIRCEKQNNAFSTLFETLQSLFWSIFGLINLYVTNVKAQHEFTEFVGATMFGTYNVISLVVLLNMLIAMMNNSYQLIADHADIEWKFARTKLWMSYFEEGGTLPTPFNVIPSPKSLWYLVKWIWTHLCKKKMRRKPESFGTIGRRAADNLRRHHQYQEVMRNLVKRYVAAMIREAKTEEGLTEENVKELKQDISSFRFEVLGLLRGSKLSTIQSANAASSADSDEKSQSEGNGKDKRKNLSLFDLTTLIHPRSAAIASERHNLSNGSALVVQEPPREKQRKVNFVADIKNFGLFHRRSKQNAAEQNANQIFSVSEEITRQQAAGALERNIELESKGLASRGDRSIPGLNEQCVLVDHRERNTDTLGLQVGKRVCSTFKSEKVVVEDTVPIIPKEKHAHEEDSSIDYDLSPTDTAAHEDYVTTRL
row,SMILES,B-score
1,CN(C)c1ccc(/C=C2\NC(=S)N(Cc3ccccc3)C2=O)cc1,14 (active)
2,COc1nnc(-c2ccc(C)c(S(=O)(=O)N(C)C)c2)c2ccccc12,inactive
3,CCn1cc(CN2CCN(CC(C)(C)C)C(CCO)C2)c2ccccc21 (centres undefined),inactive
4,CCCC(C)c1nnc(NC(=O)C2CC(=O)N(c3ccc(OCC)cc3)C2)s1 (centres undefined),inactive
5,O=c1c2ccccc2oc2nc(C3CCCCC3)n(Cc3ccco3)c(=O)c12,29 (active)
6,COc1ccccc1NS(=O)(=O)c1ccc(C(=O)N2CCN(c3ccccc3O)CC2)cc1,inactive
7,O=C(Nc1nnc(SCc2c(Cl)cccc2Cl)s1)c1cccc([N+](=O)[O-])c1,inactive
8,COc1ccc(N2CCN(S(=O)(=O)CCNC(=O)C34CC5CC(CC(C5)C3)C4)CC2)cc1,inactive
9,COc1cc(S(=O)(=O)Nc2ncn[nH]2)ccc1Cl,inactive
10,O=C(N/N=C/c1ccc(Cl)cc1)c1nc2ccc([N+](=O)[O-])cc2c(=O)[nH]1,inactive
11,Cc1cc(S(=O)(=O)c2cc3ccc(O)c(C)c3oc2=O)ccc1F,inactive
12,CCOc1ccccc1NS(=O)(=O)c1c[nH]c(C(=O)OC)c1,inactive
13,O=C(NCc1cccc(Cl)c1)C1CCC(=O)N(C2CC2)C1 (centres undefined),inactive
14,COc1cc(NS(=O)(=O)c2ccc(NC(=S)NC(=O)c3ccccc3)cc2)nc(OC)n1,inactive
15,Cc1cccn2c(=O)c(/C=C(\C#N)S(=O)(=O)c3ccc(Cl)cc3)c(N3CCC(C(N)=O)CC3)nc12,inactive
16,O=C(Nc1nnc(SCc2ccccc2Cl)s1)c1cccc([N+](=O)[O-])c1,12 (active)
17,O=C1C(=O)N(CCN2CCOCC2)C(c2cccc(Cl)c2)/C1=C(/O)c1ccc2c(c1)OCO2 (centres undefined),inactive
18,COc1ccccc1C(=O)Nc1ccnn1C1CCN(Cc2cnn(C)c2)CC1,inactive
19,COc1ccc(N2CC(C(=O)NCCN3C(=O)S/C(=C\c4cccnc4)C3=O)CC2=O)c(OC)c1 (centres undefined),inactive
20,O=c1c2ccccc2oc2nc3n(c(=O)c12)CCCS3,inactive
21,O=C(NCCc1ccccc1)C1CC1,inactive
22,O=C(NCC(=O)N1CCN(c2ncc(C(F)(F)F)cc2Cl)CC1)c1ccc(Br)o1,inactive
23,O=C(COc1ccc(Cl)cc1)Nc1ccc2c(c1)OCO2,inactive
24,O=S(=O)(c1ccc(F)cc1)N1CCN(Cc2ccccc2C(F)(F)F)CC1,11 (active)
25,CCc1nc2oc3ccccc3c(=O)c2c(=O)n1Cc1ccc(OC)cc1,inactive
26,O=S(=O)(c1ccccc1)c1nc(-c2ccccc2)oc1NCCCN1CCOCC1,inactive

row,SMILES,B-score
1,Cc1c(NC(=O)C(=O)N/N=C/c2cccs2)c(=O)n(-c2ccccc2)n1C,inactive
2,C=CCC1(C(=O)N(C)Cc2ccccc2)CCN(C(=O)OC(C)(C)C)CC1,inactive
3,O=S(=O)(NCCCc1ccccc1)c1ccc(Br)cc1,inactive
4,CN(C)CCCN(Cc1cc2cc3c(cc2[nH]c1=O)OCCO3)C(=O)NC1CCCCC1,inactive
5,O=C(NC1CC1)C1=C[C@H](c2c[nH]c3ccccc23)C[C@H](OCc2ccc(CO)cc2)O1,11 (active)
6,NC(=O)CSc1nnc(NC(=O)c2ccc3ccccc3c2)s1,inactive
7,CC(=O)c1ccc(N2CCN(C(=O)C3CCN(S(=O)(=O)c4ccc5c(c4)CC(C)N5C(=O)C4CC4)CC3)CC2)cc1 (centres undefined),19 (active)
8,CCc1c(C)nc2c(-c3ccccc3)c(C)nn2c1Nc1ccc(NC(C)=O)cc1,27 (active)
9,Clc1c(OCCCn2ccnc2)ccc2ccccc12,15 (active)
10,Cc1ccc(C)c(OCCC(=O)Nc2cccc(S(=O)(=O)N3CCCC3)c2)c1,inactive
11,CC(NC(=O)COc1cccnc1[N+](=O)[O-])c1ccc(Cl)cc1Cl (centres undefined),inactive
12,Cc1cccc(N2CCN(C(=O)c3cnn4c(C(F)F)cc(-c5ccccc5)nc34)CC2)c1C,inactive
13,CS/C(=C\C(=O)c1ccco1)Nc1ccccc1Cl,inactive
14,O=C(Nc1cccc(Cl)c1)c1cc([N+](=O)[O-])ccc1N1CCN(CCO)CC1,inactive
15,Cc1ccc(NC(=S)NC(=O)c2ccc(-c3ccccc3)cc2)cc1,inactive
16,CN(C)CCCSc1ccccc1NC(=O)/C=C/c1ccccc1,inactive
17,O=C(Nc1cccc(Cl)c1N1CCOCC1)c1cccnc1,inactive
18,Cc1cccc(CCNC(=O)Cn2ncc3c([nH]c4ccc(C)cc43)c2=O)c1,inactive
19,CN(C)CCn1c(=S)[nH]c2ccc(Cl)cc2c1=O,14 (active)
20,O=c1c(-c2ccccc2Cl)c[nH]n1-c1ccccc1,inactive
21,Cc1ccc(NC(=O)Cc2nnc(SCC(=O)Nc3nncs3)n2C)cc1,inactive
22,COc1ccc([N+](=O)[O-])cc1NC(=O)CC1SC(=Nc2cccc(C)c2C)N(/N=C(\C)c2ccc(C)cc2)C1=O (centres undefined),inactive
23,CSc1nnc(C2CCCN(CC(=O)Nc3ccccc3N3CCOCC3)C2)n1C(C)C (centres undefined),inactive
24,Cc1sc2nc(SCC(N)=O)n(C)c(=O)c2c1C,29 (active)
25,CCOC(=O)N1CCN(CCC(=O)Nc2ccccc2)CC1,inactive
26,ONC(=Nc1ccccc1)c1ccccc1Cl,inactive

row,SMILES,B-score
1,CCCOc1ccc(Cn2ccnc2)cc1[N+](=O)[O-],inactive
2,COc1ccc(S(=O)(=O)NCCCc2ccccc2)cc1,32 (active)
3,Cc1cccc(C)c1NC(=O)C1(N(C(=O)c2ccccn2)c2ccc(O)cc2)CCCCC1,inactive
4,CC(=O)N1c2ccc(S(=O)(=O)N3CCC(C(=O)N4CCN(c5ccccc5)CC4)CC3)cc2CC1C (centres undefined),inactive
5,Cc1ccc(-c2nnn(CC(=O)N(CCO)C(C(=O)NC(C)(C)C)c3ccncc3)n2)cc1 (centres undefined),10 (active)
6,C=CCn1c(SCC(=O)/C(C#N)=C(\C)N)nc2sc(C)c(C)c2c1=O,inactive
7,COCCCNC(=O)/C(C#N)=C/c1c(N2CCCCCC2)nc2ccccn2c1=O,inactive
8,COCCN(CCOC)S(=O)(=O)c1ccc(/C(O)=C(\C#N)c2nc3ccccc3[nH]2)cc1,11 (active)
9,CCOC(=O)C1=C(NC(=S)NC(=O)c2ccccc2)c2ccccc2CC1(C)C,25 (active)
10,COc1cc(CCC(=O)Nc2ccncc2Cl)cc(OC)c1OC,inactive
11,O=c1cc(N2CCCCC2)c(-c2ccccc2)nn1Cc1cccc(F)c1,inactive
12,O=C1/C(=C\c2ccsc2)NC(=S)N1c1ccccc1,inactive
13,COc1ccc(C)cc1NC(=S)N1CCOCC1,inactive
14,COc1ccc(S(=O)(=O)n2cnc3ccccc32)c(C)c1,inactive
15,CC1=C(C(=O)OCC2CCCCC2)C(c2ccc(F)cc2)NC(=O)N1 (centres undefined),inactive
16,CN(N)c1nc(N2CCCC2)nc(N2CCCC2)n1,inactive
17,Cc1ccccc1OC/C(O)=C(\C#N)c1nc2ccccc2[nH]1,inactive
18,Cc1cc(Nc2cccc(F)c2)n2ncnc2n1,inactive
19,CC(NC(=O)COc1ccc(-c2ccccc2)cc1)C1CCCO1 (centres undefined),inactive
20,Cc1cc(/C=N/n2cnnc2)c(C)n1-c1ccc2ncccc2c1,inactive
21,CCN(CCn1cccn1)Cc1cn[nH]c1-c1ccc(OC)cc1F,inactive
22,COc1cc(C(=S)N2CCOCC2)ccc1O,42 (active)
23,COc1cc(/C=C2/SC(=S)N(Cc3ccccc3)C2=O)cc(OC)c1O,inactive
24,COc1ccc(-c2nnn(CC(=O)N(CCO)C(C(=O)NC3CCCC3)c3ccc(F)cc3)n2)cc1 (centres undefined),inactive
25,COc1ccccc1C1C2=C(COC2=O)Nc2cc3c(cc21)OCO3 (centres undefined),inactive
26,CCN(CC)CCNc1ccc(Cl)cc1[N+](=O)[O-],20 (active)

row,SMILES,B-score
1,O=C1/C(=C\c2cccnc2)CN(Cc2ccccc2)C/C1=C\c1cccnc1,inactive
2,COc1cccc(/C=C/C(=O)OCC(=O)N2CCCc3ccccc32)c1,inactive
3,COC(=O)c1cc(C(=O)OCC(=O)Nc2cc(C)on2)cc([N+](=O)[O-])c1,inactive
4,COc1ccc(CSc2nnnn2-c2ccc(C(=O)O)cc2)cc1,inactive
5,COc1cc(C(=O)N2CCN(C)CC2)cc(OC)c1OC,inactive
6,COc1cccc(NC(=O)CSc2nccn(-c3ccc4c(c3)OCCO4)c2=O)c1,inactive
7,O=C(CN1CCN(S(=O)(=O)c2ccc(F)cc2)CC1)Nc1ccccc1F,inactive
8,Cc1cccc(OCCCC(=O)Nc2ccc(S(=O)(=O)N3CCCC3)cc2)c1,inactive
9,O=C1CSC(c2ccc(Cl)cc2)N1 (centres undefined),inactive
10,CCCCOc1ccc(CSC(=N)N)cc1[N+](=O)[O-],21 (active)
11,Cc1ccc(Cl)cc1NC(=O)CN1CCN(S(=O)(=O)N2CCOCC2)CC1,inactive
12,Cc1ccc(S(=O)(=O)N2CCN(C(=O)Cc3sc(C)nc3-c3ccc(F)cc3)CC2)c(C)c1,inactive
13,Cc1ccccc1C(CC(=O)c1cccs1)C(C#N)C#N (centres undefined),inactive
14,COc1ccccc1CNC(=O)C1CCN(S(=O)(=O)c2ccc3c(c2)CC(C)N3C(=O)C2CC2)CC1 (centres undefined),inactive
15,C=C(C)COc1ccc(-c2nc(N)ncc2-c2ccccc2OC)c(O)c1,22 (active)
16,CC(=N\NC(=O)c1cc(Br)ccc1O)/C(=N/O)C(=O)Nc1ccccc1,inactive
17,NS(=O)(=O)c1ccc(NC(=O)COC(=O)c2cc3ccccc3oc2=O)cc1,inactive
18,COC(=O)C(C)Sc1nc2c(c(=O)n(C)c(=O)n2C)n1Cc1cccc(C)c1 (centres undefined),inactive
19,CCn1cc(C(=O)NCCO)c(=O)c2cc(F)c(N3CCN(C)CC3)cc21,inactive
20,O=C1c2ccccc2C(=O)c2c1cccc2N1CCN(C/C=C/c2ccccc2)CC1,inactive
21,CCOC(=O)C(CC)/C(C)=N\NC(=O)c1cccc(C)c1 (centres undefined),inactive
22,CCc1ccc(/C=N/NC(=O)c2nnn(-c3nonc3N)c2CN2CCc3ccccc32)cc1,inactive
23,CCOC(=O)c1cc2cc3ccccc3cc2oc1=O,13 (active)
24,O=C(c1ccc(Cl)s1)N(Cc1nnc(-c2ccccc2Cl)o1)C1CC1,inactive
25,O=C(/C=C/c1ccc(Cl)c([N+](=O)[O-])c1)c1cccnc1,inactive
26,Cc1cccn2c(=O)c(/C=C(\C#N)C(N)=O)c(N3CCCCCC3)nc12,12 (active)

# From PubChem BioAssay AID2227 (Johns Hopkins Ion Channel Center, 2009)
